The results in this text go back to PubChem BioAssay.

A short description of assay [1]: compounds altering viability of human ES cells (AID 493140; call rule not given here;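 also: cells exposed to compounds for four days before counting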). To be noted: human embryonic stem cell survival screen; stronger effect = higher value.
Assay [2] in a line: stimulators of insulin release from INS-1E, primary screen, cell-based, 5 mM glucose, NPC library (AID 1117329;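 active = compound raises insulin release from rat beta cells at 5 mM glucose, no numeric limit stated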). The note with it: rat INS-1E insulin secretion, at 10 µM, stronger effect = higher value.
Assay [3] can be described thus: growth inhibition of GSK3B-pretreated HCT116 cells – cell-based, CellTiter-Glo, 0.2 to 20 µM (AID 1117336;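 active = compounds lowering colon cancer cell viability after pretreatment blocking the GSK3B kinase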). To be noted: HCT116 viability after GSK3B inhibitor, at 20 µM, stronger effect = higher value.
A short description of assay [4]: inhibition of endothelial tube formation, primary screen, imaging, VEGF stimulated, CD31 staining, tube area, NPC library (AID 1117340;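 active = compound that reduces growth-factor-driven endothelial tube area in a mixed cell culture, no cutoff stated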). To be noted: VEGF-stimulated ADSC/ECFC co-culture, at 10 µM, stronger effect = higher value.
Assay [5] can be described thus: GLP1 release stimulators, primary, NCI-H716, NPC library (AID 1117341;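 active = compound raises GLP1 secretion from the human gut endocrine cells, with no numeric limit stated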). The note with it: NCI-H716 cells, at 10 µM, stronger effect = higher value.
Assay [6] is described as follows: HCT116 colon cancer cell growth inhibition, primary screen, CellTiter-Glo luminescence, NPC library (AID 1117342;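 active = compounds that lower survival of HCT116 colon cancer cells in the luminescence readout, no numeric limit stated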). The note with it: at 20 µM (top of the series).
Assay [7] is described as follows: reduced SW480 viability measured with CellTiter-Glo, NPC library, primary (AID 1117343;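 active = compounds that lower viability of the colon cancer cells in the luminescence readout, with no numeric limit stated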). To be noted: CellTiter-Glo luminescence; at 20 µM (top of the series) unless noted. Background: ATP-based viability assays read luminescence as a measure of living cells.
Assay [8] can be described thus: NPC library primary testing for decreased DLD-1 cell viability via CellTiter-Glo (AID 1117346;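 active = compounds that lower survival of DLD-1 colon cancer cells in the luminescence readout, no cutoff given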). The note with it: DLD-1 viability, CellTiter-Glo luminescence; at 20 µM (top of the series).
The target in assay [9] is 6-phosphogluconate dehydrogenase, decarboxylating (Homo sapiens) (UniProt P52209). The assay is described as follows: inhibition of human phosphogluconate dehydrogenase – biochemical, recombinant enzyme, NADPH absorbance, primary screen (AID 1159550;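 active = at least 20% inhibition of 6-phosphogluconate dehydrogenase activity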). The note with it: recombinant 6PGD, NADPH absorbance 341 nm; at 10 µM; stronger effect = higher value.
6-phosphogluconate dehydrogenase, decarboxylating (Homo sapiens), sequence (P52209 whole entry, looked up): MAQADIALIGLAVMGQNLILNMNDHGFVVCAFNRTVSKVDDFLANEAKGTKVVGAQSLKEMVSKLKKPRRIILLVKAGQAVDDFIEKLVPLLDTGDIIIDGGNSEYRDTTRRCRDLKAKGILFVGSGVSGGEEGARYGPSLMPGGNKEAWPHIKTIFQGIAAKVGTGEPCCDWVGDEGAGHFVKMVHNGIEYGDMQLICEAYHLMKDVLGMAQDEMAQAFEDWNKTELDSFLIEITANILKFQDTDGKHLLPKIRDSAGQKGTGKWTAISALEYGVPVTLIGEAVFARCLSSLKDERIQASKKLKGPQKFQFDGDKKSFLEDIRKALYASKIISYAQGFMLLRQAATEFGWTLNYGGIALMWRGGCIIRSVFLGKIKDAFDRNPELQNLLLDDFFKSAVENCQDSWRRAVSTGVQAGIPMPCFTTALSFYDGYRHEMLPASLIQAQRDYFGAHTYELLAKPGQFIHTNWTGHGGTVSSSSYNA
Assay [10] can be described thus: EMT-state selective cytotoxicity in co-culture – imaging, PC-3E GFP, TEM4-18 mCherry, primary screen (AID 1345086;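 active = compounds killing one labelled cell type while sparing the other, by normalised counts and ratio limits, not self-fluorescent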;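 as to all read-outs here: cells exposed to compound for 72 h before imaging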;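 as to red/green cell ratio (normalised): normalised mesenchymal count divided by normalised epithelial count so high means epithelial killing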). To be noted: PC-3E GFP / TEM4-18 mCherry co-culture, imaging cell counts, at 1 µM; for red/green cell ratio (normalised): actives lie on both sides, counts scaled to control wells, 1 = unselective.
Assay [11] is described as follows: viability loss with induced miR-34 in A549 – imaging, A549 dox-inducible miR-34, nuclei and caspase counts, primary screen (AID 1347080). To be noted: A549 miR-34 inducible, Hoechst nuclei count, 48 h.
Assay [12] in a line: MELAS cybrid and Rieske KO viability enhancers – cell-based, MELAS cybrids, Rieske KO mouse fibroblasts, CellTiter-Glo, primary screen (AID 1508586;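 active = mean z-score across replicates of 1.96 or higher in either the MELAS or the Rieske mutant cell line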;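 also: z relative to plate mean and SD of compound and empty wells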). To be noted: low glucose.
Assay [13] addresses NAD(+) hydrolase SARM1 (Homo sapiens) (UniProt Q6SZW1). The assay is described as follows: blocking NAD cleavage by SARM1 SAM-TIR – cell lysate, NAD-Glo luminescence (AID 1508614;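 active = compound whose remaining NAD level is above about 45 nM, limit read from the data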;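 also: higher remaining NAD means stronger inhibition of SARM1 NADase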). To be noted: SAM-TIR HEK293T lysate NADase, at 1 µM, stronger effect = higher value.
Assay [14] addresses Mitogen-activated protein kinase 7 (Homo sapiens) (UniProt Q13164). The assay is described as follows: Gal4-ERK5 driven luciferase induction – cell-based, HTS, primary screen (AID 1508626;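 active = luciferase signal above three times the same-plate solvent-only control wells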;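 also: luciferase driven by Gal4-ERK5 fusion binding five Gal4 sites before minimal TATA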). The note with it: HeLa Gal4-ERK5 transactivation, 18 h, at 5 µM, stronger effect = higher value.
Assay [15] is described as follows: galactose survival enhancers in mitochondrial complex I cybrids – cell-based, galactose medium, ATP luminescence, primary screen (AID 1645843;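 active = z-score of at least 1.8 in each of two replicates, scored against plate mean and spread of sample wells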;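 also: positive z means more ATP and so rescue of galactose-driven cybrid death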). The note with it: complex I mutant cybrid cells, 72 h, stronger effect = higher value.
A short description of assay [16]: P. berghei load reduction in hepatocytes – cell-based, HepG2, luciferase luminescence, HepG2 viability, primary screen (AID 624349; in the data active = parasite load remaining mostly below about 12%, no sharp cut-off; inactive = mostly above about 10%;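 also: 100% = mean of DMSO negative control wells on the same plate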). The note with it: P. berghei liver stage in HepG2, luciferase luminescence, concentration not given here; parasite load remaining: stronger effect = lower value; viability: measured here: HepG2 viability without parasites.
A short description of assay [17]: modulation of C. elegans fzo-1 (AID 1259413; call rule not given here;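 also: fzo-1 mutant C. elegans worms in liquid wells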). The note with it: C. elegans fzo-1 modulator screen, mean read-out; stronger effect = higher value.
[18] abbreviates: measured here: epithelial PC-3E GFP cell survival.
Where [19] appears, read: measured here: mesenchymal TEM4-18 mCherry cell survival.
The mark [20] stands for this setting: stronger effect = lower value, cell number ratio, induced over uninduced.
Setting [21] is: measured here: relative caspase fold change +Dox/-Dox.
Where [22] appears, read: measured here: total cells with miR-34 induction, stronger effect = lower value.
Setting [23] is: measured here: total cells without miR-34 induction.
Setting [24] is: MELAS cybrid survival, CellTiter-Glo 48 h, stronger effect = higher value.
Where [25] appears, read: Rieske KO mouse fibroblast survival, CellTiter-Glo 72 h.

Several values for one entry are separate records, joined by “and”; a condition that tells them apart may be missing. Equal entries are not always repeated. Activity calls are given as the source filed them.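 The calls were made as follows, unless noted: active = compounds whose cell count with miR-34 switched on is under 0.7 times the count with it off; inactive = the rest.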

Mitogen-activated protein kinase 7 (Homo sapiens), sequence (Q13164 whole entry, looked up, the tested form may be a part): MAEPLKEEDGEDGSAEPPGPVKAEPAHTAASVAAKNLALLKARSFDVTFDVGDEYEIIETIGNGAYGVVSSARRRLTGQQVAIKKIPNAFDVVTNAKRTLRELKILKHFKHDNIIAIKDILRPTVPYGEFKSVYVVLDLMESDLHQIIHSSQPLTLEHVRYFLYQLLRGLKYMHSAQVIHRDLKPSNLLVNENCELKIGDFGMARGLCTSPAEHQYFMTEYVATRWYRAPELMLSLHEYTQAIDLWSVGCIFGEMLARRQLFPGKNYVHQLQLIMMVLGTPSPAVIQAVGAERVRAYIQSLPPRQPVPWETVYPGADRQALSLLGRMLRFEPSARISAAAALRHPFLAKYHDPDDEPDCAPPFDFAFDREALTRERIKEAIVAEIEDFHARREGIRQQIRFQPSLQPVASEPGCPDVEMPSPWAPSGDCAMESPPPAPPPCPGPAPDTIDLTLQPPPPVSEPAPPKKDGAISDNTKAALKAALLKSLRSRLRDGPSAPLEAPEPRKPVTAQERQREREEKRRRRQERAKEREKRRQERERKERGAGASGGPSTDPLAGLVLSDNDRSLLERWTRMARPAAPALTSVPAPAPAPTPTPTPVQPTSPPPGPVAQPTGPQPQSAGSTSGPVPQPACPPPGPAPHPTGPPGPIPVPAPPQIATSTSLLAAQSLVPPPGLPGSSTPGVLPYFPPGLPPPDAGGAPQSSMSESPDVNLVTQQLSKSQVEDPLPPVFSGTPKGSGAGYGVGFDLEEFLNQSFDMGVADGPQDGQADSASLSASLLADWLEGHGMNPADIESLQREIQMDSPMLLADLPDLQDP
NAD(+) hydrolase SARM1 (Homo sapiens), sequence (Q6SZW1 whole entry, looked up, the tested form may be a part): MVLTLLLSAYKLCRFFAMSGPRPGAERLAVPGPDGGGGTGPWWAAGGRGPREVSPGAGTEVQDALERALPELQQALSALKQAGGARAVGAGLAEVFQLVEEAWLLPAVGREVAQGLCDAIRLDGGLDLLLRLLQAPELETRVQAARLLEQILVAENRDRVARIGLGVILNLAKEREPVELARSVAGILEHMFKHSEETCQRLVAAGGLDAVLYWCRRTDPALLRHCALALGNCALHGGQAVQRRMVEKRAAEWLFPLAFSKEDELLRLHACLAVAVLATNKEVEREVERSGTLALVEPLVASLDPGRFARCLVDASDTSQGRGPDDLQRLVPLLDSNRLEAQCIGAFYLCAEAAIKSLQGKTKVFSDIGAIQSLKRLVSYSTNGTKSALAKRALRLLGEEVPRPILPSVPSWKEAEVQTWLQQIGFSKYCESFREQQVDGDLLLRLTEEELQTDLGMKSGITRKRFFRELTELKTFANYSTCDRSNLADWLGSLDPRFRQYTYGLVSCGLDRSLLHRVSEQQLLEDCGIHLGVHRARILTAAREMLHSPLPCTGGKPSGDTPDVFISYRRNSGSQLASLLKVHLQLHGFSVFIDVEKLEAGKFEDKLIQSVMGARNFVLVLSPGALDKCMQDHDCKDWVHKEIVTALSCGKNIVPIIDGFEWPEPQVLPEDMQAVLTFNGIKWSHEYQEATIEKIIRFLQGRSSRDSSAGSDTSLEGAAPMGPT

The term inhibition denotes the drop in the measured response relative to a control, in per cent. Regarding `CN(C)C(=N)N=C(N)N`, the survival in assay [1] is 14 (inactive). Further, the insulin secretion stimulation in assay [2] was -2.3% (inactive). In assay [3], the viability decrease was -7% (inactive). Besides, the tube area decrease in [4] was -11.5% (inactive). The GLP1 secretion stimulation in [5] is 3.1% (inactive). Moreover, the inhibition of viability in [6] was -25.7% (inactive). The viability decrease (inhibition) was 17% (inactive) in assay [7] and -1.55% (inactive) in [8]. The inhibition in assay [9] was 10.4% (inactive). Also, the red/green cell ratio (normalised) in [10] was 0.72 (inactive). Moreover, the normalised cell number in assay [10] (setting [18]) is 1.31; in [10] (setting [19]) it was 0.95. In addition, the fold change in assay [11] (setting [20]) was 0.831 (inactive) and 0.956 (inactive) and 0.958 (inactive); in [11] (setting [21]) it was 1.13 and 2.95 and 0.938. For the same compound, the cell count was 7440 and 12900 and 10500 in assay [11] (setting [22]); 8950 and 13500 and 10900 in [11] (setting [23]). The z-score in [12] (setting [24]) is -0.356 (inactive) and 0.193 (inactive); in assay [12] (setting [25]), 0.0508 and -0.797; in assay [15], 0.78 (inactive). In addition, in assay [13], the remaining NAD was 10 nM (inactive). Further, the luciferase signal in assay [14] is 508 AU (active).

Turning to `CC(=O)O[C@@H]1CC2C(C)(C)CCC(=O)[C@]2(C)C2CC[C@@]3(C)[C@H](c4ccoc4)OC(=O)C4OC43[C@@]21C` (some centres undefined), the inhibition in assay [9] was -0.737% (inactive).

The term viability denotes a read-out of living cells in per cent, often relative to untreated cells. Regarding `CC(C)(C(=O)O)c1ccc(C(O)CCCN2CCC(C(O)(c3ccccc3)c3ccccc3)CC2)cc1` (centres undefined), in assay [16], the parasite load remaining is 72.9% (inactive) and 85.2% (inactive) and 65.9% (inactive). In addition, the viability in assay [16] is 89.9% and 71.9% and 128%. Moreover, the insulin secretion stimulation in [2] was 2.1% (inactive). Moreover, the viability decrease in assay [3] is 1.3% (inactive). In [4], the tube area decrease was -20.5% (inactive). Besides, the GLP1 secretion stimulation in [5] is -2.2% (inactive). In assay [6], the inhibition of viability was -3.77% (inactive). Further, the viability decrease (inhibition) in assay [7] was 33.1% (inactive); in [8], -0.4% (inactive). In assay [17], the mean signal was 241 (inactive). Further, the red/green cell ratio (normalised) in assay [10] is 1.14 (inactive). The normalised cell number was found to be 0.92 in assay [10] (setting [18]) and 1.05 in [10] (setting [19]). For the same compound, the z-score in assay [12] (setting [24]) was -0.235 (inactive) and -0.763 (inactive); in [12] (setting [25]), -0.15 and -0.362; in assay [15] it was 0.205 (inactive) and 1.1 (inactive) and -0.085 (inactive). Besides, the remaining NAD in assay [13] is 10 nM (inactive). For the same compound, the luciferase signal in assay [14] is 40 AU (inactive).

For the compound `CC=C(C)C(=O)OC1C(OC(C)=O)[C@]2(CO)C(O)C[C@]3(C)C(=CCC4[C@@]5(C)CCC(OC6OC(C(=O)O)C(OC7OC(CO)C(O)C(O)C7O)C(O)C6OC6OC(CO)C(O)C(O)C6O)[C@](C)(CO)C5CC[C@]43C)C2CC1(C)C` (some centres undefined), the inhibition in assay [9] was 10.9% (inactive).

For `Cc1occc(=O)c1/C=C/O`, the inhibition in assay [9] was 0.162% (inactive).

Regarding `NCCCC(O)(P(=O)(O)O)P(=O)(O)O`, the parasite load remaining in [16] was 53.9% (inactive) and 32.7% (inactive). For the same compound, the viability in assay [16] was 103% and 67.5%. Also, the insulin secretion stimulation in [2] is 2.3% (inactive). The viability decrease in assay [3] was 6.9% (inactive). In [4], the tube area decrease is -27.4% (inactive). Further, in assay [5], the GLP1 secretion stimulation is 1.2% (inactive). Moreover, the inhibition of viability in assay [6] was 1.17% (inactive). Further, the viability decrease (inhibition) in [7] was -1.7% (inactive); in assay [8] it was -3.8% (inactive). Moreover, the red/green cell ratio (normalised) in assay [10] is 1.07 (inactive). The normalised cell number in assay [10] (setting [18]) was 1; in [10] (setting [19]) it was 1.08. Also, the fold change was 1.41 (inactive) and 0.87 (inactive) and 0.867 (inactive) in assay [11] (setting [20]); 0.419 and 4.85 and 1.52 in assay [11] (setting [21]). Further, the cell count was 8960 and 12100 and 9780 in assay [11] (setting [22]); 6340 and 13900 and 11300 in assay [11] (setting [23]). The z-score in assay [12] (setting [24]) was 0.332 (inactive) and -1.05 (inactive) and 0.581 (inactive); in [12] (setting [25]), 0.0856 and -0.0862 and 0.207; in [15], -2.05 (inactive) and 0.675 (inactive). The remaining NAD in [13] was 10 nM (inactive). Moreover, the luciferase signal in assay [14] is 144 AU (inactive).

As to `O=C(O)CCn1c2c(c3ccccc31)C[C@H](NS(=O)(=O)c1ccc(F)cc1)CC2`, the insulin secretion stimulation in [2] was 0.95% (inactive). In assay [3], the viability decrease was 8.7% (inactive). Moreover, the tube area decrease in assay [4] was -6.1% (inactive). For the same compound, the GLP1 secretion stimulation in assay [5] was -0.3% (inactive). The inhibition of viability in assay [6] was 5.1% (inactive). Further, the viability decrease (inhibition) in assay [7] was -25.4% (inactive); in [8] it was -0.3% (inactive). The figures for the fold change in assay [11] (setting [20]) and in assay [11] (setting [21]) were 0.961 (inactive) and 0.911, respectively. For the same compound, the cell count in assay [11] (setting [22]) worked out at 5630; in assay [11] (setting [23]) it was 5850.
